Reference: PubChem BioAssay AID589 (National Center for Advancing Translational Sciences (NCATS), 2007)
In all, about 59,000 compounds went through this assay and about 6,200 (11%) were called active. Roughly 9% stayed inconclusive and do not appear here. Rule as the data show it: active = max dye-equivalent concentration above about 10 nM; inconclusive = mostly about 1.1 nM to 9.6 nM; inactive = weaker than that. What follows is part of a selection rich in actives, with near analogues and random picks from the rest.

Assay: qHTS Assay for Spectroscopic Profiling in 4-MU Spectral Region
Settings: compound autofluorescence, 340/450 nm, 4-MU equivalents; active compounds read high
From the text: NIH Molecular Libraries Screening Centers Network [MLSCN] NIH Chemical Genomics Center [NCGC] […] Occasionally, the artifactual effect may originate from the compounds own spectral or other biophysical properties which generally tend to track its assay concentration. Pre-screening/profiling the library with respect to the compounds spectral properties should help one exclude false positives early on. While the most informative fluorescent profiling data set is obtained by performing a full excitation and emission scan of each well by using a monochromator-based plate reader, such an approach is practical only on a very limited scale as scanning each well requires long time. An alternative approach, applied here, is to perform plate reader scans using selected excitation and emission wavelength pairs to generate a multidimensional relational database that correlates compound concentration and the respective relative fluorescence intensity at a given wavelength set. A standard curve of 4-methylumbelliferone (4-MU) present on each plate as six-point concentration series, was used to compute a normalized fluorescence response, termed dye-equivalent concentration, for each compound at each concentration.
NCGC Assay Protocol Summary: Buffer: 100 mM Tris buffer, pH 8.0 Dye standard plate: The wells in columns 1 through 4 of a Kalypsys polypropylene 1536-well compound plate were filled with standard solutions of fluorophore corresponding to the spectral region of interest. Solutions of 4-MU were placed in the following wells: A1, B1: 3 mM, A2, B2: 300 uM, A3, B3: 30 uM, A4, B4: zero (DMSO), C1, D1: 3 uM, C2, D2: 900 nM, C3, D3: 300 nM, C4, D4: zero (DMSO). Assay Steps: Six uL of buffer were dispensed to 1536-well Greiner black plates. Compounds and dye standards (23 nL) were transferred via Kalypsys PinTool. The plates were incubated for 15 min at room temperature, and then read on ViewLux (Perkin-Elmer) High-throughput CCD imager using 340 nm and 450 nm excitation and emission filter set. Keywords: NIH Roadmap, MLSCN, MLI, MLSMR, qHTS, NCGC, Fluorescent Profiling, 4MU, 4-MU

Question: With COc1ccc(-c2csc(N3CCN(Cc4ccc5c(c4)OCO5)CC3)n2)cc1 as the compound, how does the max dye-equivalent concentration read?
Answer: inactive

Question: Which max dye-equivalent concentration does the source give for COCCNC(=O)C(c1ccc(C)o1)N(Cc1ccccc1)C(=O)Cn1nnc2ccccc21 (centres undefined) here?
Answer: inactive

Question: Which max dye-equivalent concentration does the source give for O=C(c1ccco1)N1CCN(CC(=O)N(C2CCCCC2)C2CCS(=O)(=O)C2)CC1 (centres undefined) here?
Answer: inactive

Question: For C/C(Cl)=C\Cn1c(Nc2cccc(C)c2)nc2c1c(=O)n(C)c(=O)n2C, which max dye-equivalent concentration is on record?
Answer: inactive

Question: For COc1ccc(C2CC(c3ccc(C)cc3)Nc3nc(N)nn32)cc1 (centres undefined), which max dye-equivalent concentration is on record?
Answer: 2500 nM (active)

Question: For COc1ccc(NC(=O)c2c(SC)nsc2SC)cc1, which max dye-equivalent concentration is on record?
Answer: inactive

Question: Which max dye-equivalent concentration does the source give for CCOc1ccc2[nH]c(=O)c(C(c3nnnn3CCOC)N3CCOCC3)cc2c1 (centres undefined) here?
Answer: 720 nM (active)

Question: With O=C(Nc1ccc(S(=O)(=O)N2CCCCC2)cc1)c1cnccn1 as the compound, how does the max dye-equivalent concentration read?
Answer: inactive

Question: With CC1=C(C(=O)OC2CCCCC2)C(c2cccnc2)n2ncnc2N1 (centres undefined) as the compound, how does the max dye-equivalent concentration read?
Answer: inactive

Question: With Cc1ccc(F)cc1NC(=O)c1cccc(N(C)C)c1 as the compound, how does the max dye-equivalent concentration read?
Answer: inactive

Question: With O=C(c1ccc2c(c1)OCCO2)C1CCN(S(=O)(=O)c2cccc(F)c2)CC1 as the compound, how does the max dye-equivalent concentration read?
Answer: 12 nM (active)

Question: Which max dye-equivalent concentration does the source give for O=C(c1cccs1)N1CCCC(c2nc(-c3ccc(F)cc3)no2)C1 (centres undefined) here?
Answer: inactive

Question: Which max dye-equivalent concentration does the source give for COc1ccc(-n2ncc3c(N4CCCc5ccccc54)ncnc32)cc1 here?
Answer: 39 nM (active)

Question: With COc1ccc(S(=O)(=O)Nc2c(C)n(C)n(-c3ccccc3)c2=O)cc1 as the compound, how does the max dye-equivalent concentration read?
Answer: inactive

Question: Which max dye-equivalent concentration does the source give for O=C(c1cccc2ccccc12)N1CCN(c2ccccc2F)CC1 here?
Answer: inactive

Question: Which max dye-equivalent concentration does the source give for O=c1cc(CO)oc(CN2CCC(Cc3ccccc3)CC2)c1O here?
Answer: inactive

Question: Which max dye-equivalent concentration does the source give for CC(C(=O)O)N1C(=O)c2cccc3cccc1c23 (centres undefined) here?
Answer: 15 nM (active)

Question: With Cc1nc(NCc2ccccc2)c(C(N)=O)c2c1COC(C)(C)C2 as the compound, how does the max dye-equivalent concentration read?
Answer: 100 nM (active)

Question: With O=C(OCCN1CCOCC1)C1(c2ccccc2)CCCCC1 as the compound, how does the max dye-equivalent concentration read?
Answer: inactive

Question: With O=C(NCc1ccco1)c1nc2ncccn2n1 as the compound, how does the max dye-equivalent concentration read?
Answer: inactive

Question: For Cc1ccc2cccc(S(=O)(=O)N3CCN(c4ccccc4F)CC3)c2n1, which max dye-equivalent concentration is on record?
Answer: inactive

Question: With COc1cc(C2C(C(=O)c3ccc(C)o3)=C(O)C(=O)N2Cc2cccnc2)ccc1O (centres undefined) as the compound, how does the max dye-equivalent concentration read?
Answer: inactive

Question: Which max dye-equivalent concentration does the source give for COC(=O)c1ccccc1NC(=O)c1ccccc1NS(C)(=O)=O here?
Answer: inactive

Question: For CCC(=O)N(Cc1cc2cc(OC)ccc2[nH]c1=O)c1ccccc1C, which max dye-equivalent concentration is on record?
Answer: 200 nM (active)

Question: With COc1ccc(-c2cc3ccc(OCc4nn[nH]n4)cc3oc2=O)cc1 as the compound, how does the max dye-equivalent concentration read?
Answer: 8100 nM (active)

Question: Which max dye-equivalent concentration does the source give for Cc1ccc2c(c1)C(O)(CC(=O)c1cccnc1)C(=O)N2 (centres undefined) here?
Answer: inactive

Question: For CCCCNC(=O)c1c[nH]c2ccc(S(=O)(=O)Nc3ccc(OCC)cc3)cc2c1=O, which max dye-equivalent concentration is on record?
Answer: inactive

Question: For CC(=O)c1ccc(N2C(=NC(=O)C(C)C)SC3CS(=O)(=O)CC32)cc1 (centres undefined), which max dye-equivalent concentration is on record?
Answer: inactive

Question: For CCOc1ccc2nc(N3CCCN(C(=O)Nc4ccccc4C)CC3)c(C#N)cc2c1, which max dye-equivalent concentration is on record?
Answer: 16 nM (active)

Question: With COc1cccc(OCC(=O)Nc2ccccc2C(N)=O)c1 as the compound, how does the max dye-equivalent concentration read?
Answer: inactive

Question: Which max dye-equivalent concentration does the source give for Cc1ccc2c(NC(=O)C3CC3)cccc2n1 here?
Answer: inactive

Question: Which max dye-equivalent concentration does the source give for Cc1ccc(S(=O)(=O)N2CCCC2C(=O)NCc2ccco2)cc1 (centres undefined) here?
Answer: inactive

Question: For C=CCNC(=O)c1ccc(C)c(Br)c1, which max dye-equivalent concentration is on record?
Answer: inactive

Question: For CN1C(=O)c2ccc(NC(=O)c3c(F)c(F)c(F)c(F)c3F)cc2C1=O, which max dye-equivalent concentration is on record?
Answer: 98 nM (active)

Question: Which max dye-equivalent concentration does the source give for COc1ccc(N2C(=O)CC(N3CCC(C(N)=O)CC3)C2=O)cc1 (centres undefined) here?
Answer: inactive

Question: With O=C(C1CCCO1)N1CCC(c2nc3ccccc3[nH]2)CC1 (centres undefined) as the compound, how does the max dye-equivalent concentration read?
Answer: inactive

Question: With CN1CCCC(OC(=O)COc2ccc(Br)cc2)C1 (centres undefined) as the compound, how does the max dye-equivalent concentration read?
Answer: inactive

Question: Which max dye-equivalent concentration does the source give for COCCN(C(=O)CCC(=O)Nc1ccccn1)C(C(=O)NCCC(C)C)c1ccc(OC)cc1 (centres undefined) here?
Answer: inactive

Question: Which max dye-equivalent concentration does the source give for Fc1ccc(-c2ccc(-c3nn4c(-c5ccco5)nnc4s3)o2)cc1 here?
Answer: 51 nM (active)

Question: With Cc1cc(=O)n2nc(N3CCCC(C(=O)N4CCN(C)CC4)C3)sc2n1 (centres undefined) as the compound, how does the max dye-equivalent concentration read?
Answer: inactive

Question: With O=C(Cn1cnc2c(cnn2-c2ccccc2)c1=O)NCc1ccccc1 as the compound, how does the max dye-equivalent concentration read?
Answer: inactive

Question: Which max dye-equivalent concentration does the source give for NC(=NC(=O)c1ccccc1)C1=C(O)CCC1=O here?
Answer: inactive

Question: With O=C(c1ccccc1-c1ccccc1)N1CCOCC1 as the compound, how does the max dye-equivalent concentration read?
Answer: inactive

Question: Which max dye-equivalent concentration does the source give for CCc1ccc2oc(-c3ccc(N)cc3)nc2c1 here?
Answer: 120 nM (active)

Question: For CCC(Oc1ccccc1)C(=O)NCc1cccnc1 (centres undefined), which max dye-equivalent concentration is on record?
Answer: inactive

Question: Which max dye-equivalent concentration does the source give for Cc1cccc2cc(CN(Cc3cccs3)C(c3nnnn3C3CCCC3)C(C)C)c(=O)[nH]c12 (centres undefined) here?
Answer: inactive

Question: For COc1cccc(C(=O)Nc2c3c(nn2-c2cccc(C)c2C)CS(=O)(=O)C3)c1OC, which max dye-equivalent concentration is on record?
Answer: inactive

Question: Which max dye-equivalent concentration does the source give for COc1cccc2cc(C(=O)N(C)C)c(=O)oc12 here?
Answer: inactive

Question: Which max dye-equivalent concentration does the source give for COC(=O)COc1ccc(S(=O)(=O)Nc2ccc(NC(C)=O)cc2)cc1 here?
Answer: inactive

Question: Which max dye-equivalent concentration does the source give for CC[C@@H]1Cc2cc(O)ccc2C2=C1c1ccc(O)cc1C[C@H]2CC here?
Answer: 270 nM (active)

Question: Which max dye-equivalent concentration does the source give for CCOC(=O)N1CCN(Cc2oc(CO)cc(=O)c2O)CC1 here?
Answer: inactive

Question: With Oc1ccc2nc(Cc3ccccc3)[nH]c2c1 as the compound, how does the max dye-equivalent concentration read?
Answer: inactive

Question: With N#Cc1c2c(c(-c3ccccc3)[nH]c1=O)CCCC2 as the compound, how does the max dye-equivalent concentration read?
Answer: 16 nM (active)

Question: Which max dye-equivalent concentration does the source give for COc1cccc(Cn2c(=O)cnc3cncnc32)c1 here?
Answer: inactive
